# This is a sample that favours compounds with a hit; in the whole collection about 1.8% have one here.
# NOD2 RIPK2 PPI – inhibitors of human NOD2-RIPK2 interaction. O43353. CHO BLA complementation NOD2-RIPK2, CCF4 ratio. inhibition, % at 4.98 µM. hit rate 0.38% among 360,000. AID 624267; in the data active means inhibition above about 21%;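 further: 0% = vehicle only and 100% = reference blocker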
# Mcl1 Noxa PPI – Mcl-1/Noxa interaction inhibition; Q07820; inhibition, % at 21.7 µM; hit rate 1.5% among 220,000; TR-FRET Mcl-1/Noxa peptide binding, 2 h;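 active means compounds that cut the protein-peptide binding signal by more than 50% relative to plate controls in a single-dose test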;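 further: His-tagged Mcl-1 with rhodamine Noxa BH3 peptide and terbium anti-His antibody; 0% = Mcl-1 plus Noxa peptide wells and 100% = peptide-only wells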
# TLR9-MyD88 block – inhibitors of human TLR9-MyD88 binding; inhibition, % at 4.98 µM; hit rate 0.21% among 340,000; CHO BLA complementation TLR9-MyD88, CCF4 FRET ratio; AID 504734; Q9NR96+Q99836;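 active means inhibition above the mean over all tested compounds plus 3 SD, cut at about 21% in these data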;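 further: 0% = DMSO only wells and 100% = clavulanate BLA inhibitor control wells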
# Mcl1 Bid PPI – Mcl-1/Bid interaction inhibition. Q07820. TR-FRET Mcl-1/Bid-Dy647 peptide binding, 1536-well. inhibition, % at 21.7 µM. hit rate 0.97% among 220,000. AID 1021;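 active means compounds that cut the binding signal by more than half at the single screening dose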;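 further: His-tagged Mcl-1 with europium anti-His antibody binding Bid BH3 peptide; 0% = Mcl-1 plus peptide wells and 100% = peptide-only wells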
# Bim-Mcl-1 – inhibitors of Bim-Mcl-1 interaction, human; inhibition, % at 10 µM; Q07820; hit rate 0.1% among 190,000; Bead-based flow cytometry, Bim peptide-Mcl-1 binding; in the data active means inhibition above about 40%;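 further: 0% = no compound tracer wells and 100% = peptide blocker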
# TLR4 MyD88 comp – blocks binding of human TLR4 to MyD88; HeLa CL3-4 TLR4/MyD88 BLA complementation, FRET ratio; inhibition, % at 8.4 µM; hit rate 0.18% among 200,000; AID 861; in the data active means inhibition above about 25%;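 further: 0% = vehicle and 100% = reference inhibitor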
# Target sequence (O00206 whole entry, looked up): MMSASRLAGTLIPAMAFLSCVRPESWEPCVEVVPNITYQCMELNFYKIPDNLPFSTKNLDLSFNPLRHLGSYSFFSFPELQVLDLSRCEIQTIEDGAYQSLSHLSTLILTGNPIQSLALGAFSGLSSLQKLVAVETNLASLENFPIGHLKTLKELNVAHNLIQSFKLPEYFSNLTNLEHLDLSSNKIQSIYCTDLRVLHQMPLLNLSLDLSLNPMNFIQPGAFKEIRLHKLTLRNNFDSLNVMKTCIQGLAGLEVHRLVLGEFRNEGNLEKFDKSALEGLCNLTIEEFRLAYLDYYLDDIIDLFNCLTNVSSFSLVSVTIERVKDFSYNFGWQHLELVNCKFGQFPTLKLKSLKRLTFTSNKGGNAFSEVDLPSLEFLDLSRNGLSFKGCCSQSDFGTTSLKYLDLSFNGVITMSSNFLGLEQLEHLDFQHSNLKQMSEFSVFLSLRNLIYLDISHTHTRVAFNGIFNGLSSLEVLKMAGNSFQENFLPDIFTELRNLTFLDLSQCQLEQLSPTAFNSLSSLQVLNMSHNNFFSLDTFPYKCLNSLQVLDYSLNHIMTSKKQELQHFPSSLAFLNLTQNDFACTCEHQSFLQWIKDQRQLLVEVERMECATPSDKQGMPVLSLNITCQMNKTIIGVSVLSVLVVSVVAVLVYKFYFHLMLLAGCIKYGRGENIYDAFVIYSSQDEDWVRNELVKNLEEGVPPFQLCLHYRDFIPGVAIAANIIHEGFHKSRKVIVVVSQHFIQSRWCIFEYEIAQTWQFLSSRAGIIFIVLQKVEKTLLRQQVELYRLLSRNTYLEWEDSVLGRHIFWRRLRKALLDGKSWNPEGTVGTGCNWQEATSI
# Target sequence (Q99836 whole entry, looked up): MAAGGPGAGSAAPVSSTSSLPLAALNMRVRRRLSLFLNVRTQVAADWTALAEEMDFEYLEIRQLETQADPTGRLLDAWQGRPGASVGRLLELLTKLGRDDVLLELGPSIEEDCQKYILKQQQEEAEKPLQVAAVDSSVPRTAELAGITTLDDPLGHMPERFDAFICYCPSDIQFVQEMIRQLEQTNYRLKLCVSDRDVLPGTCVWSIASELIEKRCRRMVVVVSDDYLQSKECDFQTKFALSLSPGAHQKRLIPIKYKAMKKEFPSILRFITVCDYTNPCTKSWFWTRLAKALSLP
# Numbers without * were called inactive; · = no result given.
SMILES,NOD2 RIPK2 PPI,Mcl1 Noxa PPI,TLR9-MyD88 block,Mcl1 Bid PPI,Bim-Mcl-1,TLR4 MyD88 comp
Cc1ccccc1CN1CCC(CNC(=O)C2CCCN(c3ncnc4c3nc3n4CCCCC3)C2)CC1 (stereo not drawn),-5,·,-12,·,·,·
COCC(C)n1c(SCC(=O)NC(=O)NCc2ccccc2)nc2ccccc2c1=O (stereo not drawn),-9,·,-14,·,·,·
CC(C)Oc1ccccc1C1NC(=O)CCC1[N+](=O)[O-] (stereo not drawn),-9,·,-10,·,·,·
COC(=O)N/N=C/c1cc(N=Nc2ccccc2)ccc1O,3,-14,2,-15,·,·
O=C(O)c1ccc(N/N=C/C2=C(N3CCOCC3)C(=C\c3ccccc3)/CC2)cc1,-4,75*,12,-81,·,·
Cc1cc(C)c(S(=O)(=O)NCC(CCC(=O)O)C(F)(F)F)c(C)c1 (stereo not drawn),-1,2,5,4,-3,5
COc1ccc2[nH]c(O)c(N=NC(=O)Cc3cccs3)c2c1,1,61*,8,-55,·,·
Cc1nc2sccn2c1-c1nc(-c2cc3ccccc3o2)cs1,-7,54*,-8,50,6,-2
CCCCNC(=O)C1(C)CCN1C(=O)c1ccc(F)cc1Cl (stereo not drawn),-5,·,·,·,·,·
Cc1cccc(NC(=O)c2cc(-c3cccnc3)nc3c(C)cccc23)n1,-8,·,16,·,·,·
Cn1cc(Br)c(NC(=O)/C=C/C(=O)O)n1,-14,67*,-2,18,·,·
Cc1cc(C)c2c(N)c(C(=O)c3ccc(Cl)cc3)sc2n1,-2,12,1,18,0,-9
O=c1oc2ccccc2c(O)c1/C=C1\C=Nc2ccccc21,-17,78*,3,-53,0,7
O=C(CSc1nnc(COc2ccccc2Cl)o1)NC(=O)NCc1ccco1,-6,81*,8,-40,·,·
Cc1ccccc1Nc1nnc(SCC(=O)NC(=O)NCc2ccco2)s1,0,56*,3,-59,-3,-6
COC(=O)c1cc(S(=O)(=O)N2CCCC2=O)c(Cl)cc1Cl,-1,·,-2,·,·,·
CCOC(=O)c1nnn(-c2nonc2N)c1CS(=O)(=O)c1ccccc1,-4,11,5,55*,-1,-18
COc1cccc(CC(=O)n2nc(N)c3cc4ccc(OC)cc4nc32)c1,9,-20,5,-10,3,-11
S=c1[nH]nc(-c2cccc(Cl)c2)n1CCN1CCCCC1,-6,-3,-2,95*,-2,5
Cc1ccc(C)c(Cn2c3ccccc3c3cnn(CC(=O)NCCCN4CCOCC4)c(=O)c32)c1,-2,·,-4,·,·,·
Cc1ccc(C(=O)C(C(=O)/C=C/c2ccccc2)=C2SCCCS2)cc1,5,2,2,3,58*,6
O=C(CN1CCCCC1)Nc1nnc(-c2ccc([N+](=O)[O-])cc2)s1,-5,69*,-2,-22,-2,4
CC(C)Oc1ccc(C(=O)N/N=C/c2ccc(-c3ccc(S(=O)(=O)Nc4ncccn4)cc3)o2)cc1,-4,67*,5,-34,-1,7
O=C(CN1C(=O)NC2(CCOc3ccccc32)C1=O)c1ccc(Br)cc1 (stereo not drawn),-12,·,-14,·,·,·
O=C(N/N=C/c1ccccc1F)c1cc2c(ccc3ccccc32)o1,-12,·,-8,·,·,·
SMILES,NOD2 RIPK2 PPI,Mcl1 Noxa PPI,TLR9-MyD88 block,Mcl1 Bid PPI,Bim-Mcl-1,TLR4 MyD88 comp
CCOC(=O)CCC(=O)Nc1ccc([N+](=O)[O-])cc1C,-4,-6,·,-10,4,-9
CC(=O)Nc1ccc2[nH]c3ccccc3c2c1,-6,-18,-2,-28,-1,-24
CC(=O)c1c(C)[nH]c(C(=O)OCC(=O)N(CC(C)C)C2CCS(=O)(=O)C2)c1C (stereo not drawn),8,·,-9,·,·,·
C=C(C)C(=O)Nc1cccc(C2=NOC3(C2)C[C@@H](C(N)=O)N(C(=O)C(=C)C)C3)c1 (stereo partly drawn),-15,82*,-6,-63,·,·
COc1ccc(N=Cc2c(O)n(-c3cccc(C)n3)c(=O)c3ccccc23)c(OC)c1,-13,0,1,-15,·,·
O=C(Nc1ccc2c(c1)nc1n2CCSC1)c1ccco1,1,60*,1,5,-1,0
COc1ccc(Cn2nnnc2C(c2ccc(N(C)C)cc2)N2CCC(C(N)=O)CC2)cc1 (stereo not drawn),-10,54*,3,-42,0,-3

# Screening results deposited in PubChem by several laboratories.
